Bioassay records deposited in PubChem BioAssay by several laboratories.
This is a sample that favours compounds with a hit; in the whole collection about 0.98% have one here.
FadD28 FP inh = inhibitors of FadD28 bisubstrate probe binding, primary screen, biochemical, fluorescence polarization, single point; inhibition, % at 12.5 µM; 360,000 compounds, 0.22% hits; AID 588549, 2011; in the data active means inhibition above about 8.5%, passing the limit was not always enough; inconclusive means no clear call, values can overlap the other calls
Mtb UGM inh = M. tuberculosis UGM enzyme inhibitors, primary screen, biochemical, fluorescence polarization, single point; UDP-galactopyranose mutase (Mycobacterium tuberculosis (strain ATCC 25618 / H37Rv)), …; purified UGM, fluorescence polarization probe displacement; inhibition, % at 10 µM; 320,000 compounds, 0.06% hits; AID 504406, 2011; in the data active means inhibition above about 10%, passing the limit was not always enough; inconclusive means no clear call, values can overlap the other calls
Target sequence (P9WIQ1 whole entry, looked up): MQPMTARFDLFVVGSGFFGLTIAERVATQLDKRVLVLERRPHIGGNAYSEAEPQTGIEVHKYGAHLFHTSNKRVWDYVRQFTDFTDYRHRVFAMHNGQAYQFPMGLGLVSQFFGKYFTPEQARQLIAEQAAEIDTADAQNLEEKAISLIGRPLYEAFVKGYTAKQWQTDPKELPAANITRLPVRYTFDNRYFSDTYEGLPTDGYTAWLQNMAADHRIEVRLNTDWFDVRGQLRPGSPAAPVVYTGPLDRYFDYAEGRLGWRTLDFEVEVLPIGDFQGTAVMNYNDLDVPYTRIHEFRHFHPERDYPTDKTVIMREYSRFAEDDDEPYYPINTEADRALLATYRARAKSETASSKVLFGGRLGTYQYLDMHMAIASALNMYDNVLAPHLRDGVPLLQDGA
PfHsp40 rescue = rescue of yeast from PfHsp40 toxicity, primary screen, S. cerevisiae, ATP luminescence. 340,000 compounds, 0.68% hits. S. cerevisiae expressing PfHsp40, growth rescue. growth rescue, % at 12.5 µM; in the data active means growth rescue above about 28%, passing the limit was not always enough; inconclusive means no clear call, values can overlap the other calls;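 further: yeast W303a lacking pdr1 and pdr3 grown in galactose medium; growth measured after three days at 30 °C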
Mtb bLac sens = beta-lactam sensitization of Mtb H37Rv, H37Rv; M. tuberculosis H37Rv growth with meropenem, percent inhibition; inhibition, % at 25 µM; 330,000 compounds, 0.27% hits; AID 434955, 2010; call rule not given here;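 further: growth measured after seven days incubation then overnight dye step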
Rv3671c protease = Rv3671c serine protease inhibitors, primary screen, biochemical, fluorescence polarization, M. tuberculosis H37Rv; P9WHR9; inhibition, % at 5.96 µM; 320,000 compounds, 0.048% hits; AID 2606, 2010; in the data active means inhibition above about 38%;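 further: extracellular domain of Rv3671c used as enzyme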
Yp Topo-I inh = Yersinia pestis topoisomerase I inhibitors, primary screen, biochemical, cleavage product accumulation, plate reader, single point | DNA topoisomerase I (Yersinia pestis CO92) | Y. pestis Topo-I cleavage product accumulation | activity, % at 10 µM | 360,000 compounds, 0.064% hits | AID 504884, 2011; in the data active means activity above about 50%, passing the limit was not always enough; inconclusive means no clear call, values can overlap the other calls
Each line names hits and unclear results; the compound was inactive in the other large screens.

COc1ccccc1C(=O)NC(=O)COC(=O)c1cnccn1	none (no result: Mtb UGM inh, PfHsp40 rescue, Mtb bLac sens, Rv3671c protease)
O=C(Nc1nnc(-c2cccs2)o1)c1cccc(F)c1	none
Nc1cccnc1S(=O)(=O)c1ccccc1	none
COC(=O)[C@H](CCSC)NC(=O)c1cc2c(cn1)[nH]c1ccccc12	none
COc1ccc([N+](=O)[O-])c(S(=O)(=O)c2ccc(Cl)cc2)n1	PfHsp40 rescue 50
S=C(NCCc1ccc(Cl)cc1)NC1CCCC1	none
O=C(CCCc1ccccc1)NC1CC1	none
CCn1c(NC(=O)c2ccccc2)nc2ccccc21	none
O=c1c(-c2c(O)cc(O)c3c(=O)cc(-c4ccc(O)cc4)oc23)c(-c2ccc(O)cc2)oc2cc(O)cc(O)c12	PfHsp40 rescue 104.8
Cn1c(Nc2ccc(Cl)cc2F)nc2cc(-c3ccccc3)sc2c1=O	none (no result: Mtb UGM inh, PfHsp40 rescue, Mtb bLac sens, Rv3671c protease)
Clc1ccc2c(c1)c1ccccc1n2CN1CCOCC1	PfHsp40 rescue 31.2
NS(=O)(=O)OCC(Cc1ccccc1)N1C(=O)c2ccccc2C1=O (configuration not stated)	PfHsp40 rescue 75.4
CCc1ccc(C(=O)CN2C(=O)NC3(CCOc4ccccc43)C2=O)s1 (configuration not stated)	none
CC1(C(=O)NCc2ccc3c(c2)OCO3)CCN1C(=O)Cc1ccc(Cl)cc1Cl (configuration not stated)	none (no result: Mtb UGM inh, PfHsp40 rescue, Mtb bLac sens, Rv3671c protease)
COc1cccc(-c2ccccc2C2=CC(=O)CC(C)(C)C2=O)c1	none (no result: Mtb UGM inh, PfHsp40 rescue, Mtb bLac sens, Rv3671c protease)
O=C(N/N=C/c1c(O)n(-c2ccccc2Cl)c(=O)c2ccccc12)C1COc2ccccc2O1 (configuration not stated)	FadD28 FP inh inconclusive
Cc1ccc(S(=O)(=O)N(CC(=O)NCc2cccs2)c2ccccc2)cc1	PfHsp40 rescue 42.3 (no result: Mtb UGM inh, Mtb bLac sens, Rv3671c protease)
CCCCn1c(NC(=O)c2ccccc2)nc2ccccc21	PfHsp40 rescue 97.2
COc1cc(NC(=O)Cn2nnc(-c3ccncc3)n2)cc(OC)c1	none
C/C=C(/C)C(=O)Nc1cccc(C2=NOC3(C2)C[C@H](C(N)=O)N(C(=O)c2ccccc2)C3)c1 (some centres not stated)	none
CCCCCCCCCCSc1n[nH]c(N)n1	PfHsp40 rescue 303
Nc1ncnc2c(C3OC(CO)C(O)C3O)scc12 (configuration not stated)	PfHsp40 rescue 144.8 (no result: Mtb UGM inh, Mtb bLac sens, Rv3671c protease)
Cc1cccc(-n2c(-c3csc(C(C)C)c3)n[nH]c2=S)c1	none (no result: Mtb UGM inh)
O=C(Nc1cccc(C(F)(F)F)c1)c1csc([C@@H]2C[C@H](O)[C@@H](CO)O2)n1	none (no result: Mtb UGM inh, PfHsp40 rescue, Mtb bLac sens, Rv3671c protease)
COC(=O)c1ccc(CNC(=O)CN2C(=O)NC(Cc3ccccc3)(c3ccccc3)C2=O)cc1 (configuration not stated)	none (no result: Mtb UGM inh, PfHsp40 rescue, Mtb bLac sens, Rv3671c protease)
CCn1c(=O)c(C(=O)NNC(=O)c2ccccc2F)c(O)c2ccccc21	none (no result: FadD28 FP inh)
CCn1c(=O)c(C(=O)NNC(=O)c2ccccc2Cl)c(O)c2ccccc21	PfHsp40 rescue 33.9
O=S(=O)(O)c1ccc(N=Nc2ccccc2)cc1	none
O=S(=O)(c1cccc(-c2nnc(SCc3nc4ccccc4s3)o2)c1)N1CCOCC1	PfHsp40 rescue 46
COc1ccccc1N1C(=O)C2C(C(=O)c3ccccc3)=NN(c3ccc(Br)cc3)C2C1=O (configuration not stated)	Mtb UGM inh 10.9 (no result: PfHsp40 rescue)
O=C(O)c1cc(O)c2c(c1)[C@@H]([C@H]1c3cc(C(=O)O)cc(O)c3C(=O)c3c(O[C@@H]4O[C@H](CO)[C@@H](O)[C@H](O)[C@H]4O)cccc31)c1cccc(OC3O[C@H](CO)[C@@H](O)[C@H](O)[C@H]3O)c1C2=O (some centres not stated)	FadD28 FP inh 14, Rv3671c protease 75
COCCNC(=O)C1CCCN(Cc2cccc(C#N)c2)CC1 (configuration not stated)	none (no result: Mtb UGM inh, PfHsp40 rescue, Mtb bLac sens, Rv3671c protease)
CCCCn1c(C)cc(C)c(S(=O)(=O)c2ccccc2C)c1=O	Yp Topo-I inh 59
O=C(CN1C(=O)/C(=C\c2ccco2)SC1=S)Nc1ccc(O)cc1C(=O)O	FadD28 FP inh 35.8
O=[N+]([O-])c1ccc(/C=N/n2cnc3ccccc32)s1	Mtb UGM inh 11
Cc1cc2c(C(C)C)c(O)c(O)c(C=O)c2c(O)c1-c1c(C)cc2c(C(C)C)c(O)c(O)c(C=O)c2c1O	FadD28 FP inh 51 (no result: Mtb UGM inh, PfHsp40 rescue, Mtb bLac sens, Rv3671c protease)
CCc1nc2ccc(C(=O)NCCCN3CCCC3=O)cn2c1N(C)C(=O)C1CCCCC1	none (no result: Mtb UGM inh, PfHsp40 rescue, Mtb bLac sens, Rv3671c protease)
CCC(=O)N1CCCC(C)(C(=O)Nc2ccc(OC(F)F)cc2)C1 (configuration not stated)	none (no result: Mtb UGM inh, PfHsp40 rescue, Mtb bLac sens, Rv3671c protease)
